From PubChem BioAssay
A number with no mark means an inactive call. This is one part of the list. Activity calls are given as the source filed them. Cut-off read from the data, not from the text of the source, unless noted: active = inhibition above about 44%; inactive = the rest.

What was measured:
[1] = target: Nuclear receptor coactivator 3 (Homo sapiens) (UniProt Q9Y6Q9); test: SRC3 coactivator transcriptional activity inhibitors, confirmation, cell-based, luminescence, quadruplicate (AID 588792;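 active = mean inhibition over 43.08%, the solvent-only control mean plus 3 SD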;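 note: 0% = DMSO treated cells and 100% = gossypol at 36 µM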); conditions: HEK293 GAL4-SRC3 luciferase reporter, at 3.6 µM, hits give high values
[2] = tested on: transactivating tegument protein VP16 (Human herpesvirus 1), Gal4-VP16 luciferase reporter; test: VP16 transactivation inhibitors, counter-screen for SRC3 inhibitor project, cell-based, luminescence, high throughput (AID 588794; in the data active = inhibition above about 30%); conditions: mammalian cells, VP16-driven luciferase reporter luminescence; at 3.6 µM; hits give high values
[3] = target: Nuclear receptor coactivator 1 (Homo sapiens) (UniProt Q15788); test: SRC1 coactivator transcriptional activity inhibitors, confirmation, cell-based, luminescence, quadruplicate (AID 588820;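 active = mean inhibition above 46.68%, the untreated control wells mean plus 3 SD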;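 note: 0% = DMSO wells and 100% = gossypol 36 µM treated wells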); conditions: HEK293 GAL4-SRC1 luciferase reporter, at 3.6 µM, hits give high values
[4] = VP16 transactivation inhibitors, counter-screen for SRC1 inhibitor project, cell-based, luminescence, high throughput (AID 588824; in the data active = inhibition above about 25%); conditions: cell-based VP16 transactivation luciferase luminescence; at 3.6 µM; hits give high values
[5] = tested on: transactivating tegument protein VP16 (Human herpesvirus 1); test: VP16 transactivation reporter inhibitors, counter-screen for SRC2 inhibitor project, cell-based, luminescence, single concentration (AID 652007; in the data active = inhibition above about 36%); conditions: cell-based VP16 transactivation luciferase reporter, at 8.9 µM, hits give high values
[6] = target: Nuclear receptor coactivator 2 (Homo sapiens) (UniProt Q15596); test: SRC2 coactivator transcriptional activity inhibitors, confirmation, cell-based, luminescence, HEK293, triplicate (AID 652008;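 active = mean inhibition above 46.5%, the solvent-only control mean plus 3 SD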;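 note: 0% = DMSO-treated cells and 100% = Gossypol at 36 µM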); conditions: HEK293 GAL4-SRC2 luciferase reporter, at 8.9 µM, hits give high values
[7] = StAR promoter reporter inhibitors, counter-screen for LRH-1 inverse agonist project, cell-based, luminescence, high throughput (AID 651611; in the data active = inhibition above about 28%); conditions: StAR promoter luciferase reporter counterscreen, at 3.6 µM, hits give high values
[8] = target: Nuclear receptor subfamily 5 group A member 2 (Homo sapiens) (UniProt O00482); test: LRH-1 (NR5A2) inverse agonists, retest, confirmation, cell-based, luminescence (AID 651613; in the data active = inhibition above about 42%;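 note: HEK293T cells co-transfected with LRH-1 and StAR promoter luciferase reporter; 0% = vehicle wells and 100% = parental cells lacking receptor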); conditions: cell-based LRH-1 luciferase reporter, inverse agonism; at 3.6 µM; hits give high values
[9] = target: Steroidogenic factor 1 (Homo sapiens) (UniProt Q13285); test: SF1 (NR5A1) inverse agonists, counter-screen for LRH-1 inverse agonist project, cell-based, luminescence, high throughput (AID 651614); conditions: cell-based SF1 luciferase reporter, at 3.6 µM, hits give high values;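 note: cells cotransfected with StAR promoter reporter and SF1 expression vector; 0% = vehicle on cells with receptor and 100% = vehicle on cells lacking receptor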
[10] = VP16 transactivation reporter inhibitors, counter-screen for LRH-1 inverse agonist project, cell-based, luminescence, high throughput (AID 651615; in the data active = inhibition above about 33%); conditions: Gal4-VP16 luciferase reporter cells, at 3.6 µM, hits give high values
[11] = target: Receptor-interacting serine/threonine-protein kinase 2 (Homo sapiens) (UniProt O43353); test: NOD2-RIPK2 binding disruptors, retest, confirmation, fluorescence, CHO cells, BLA complementation, triplicate (AID 624370;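 active = mean inhibition across replicates above a set limit taken from the earlier primary screen, cut at about 21% in these data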;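 note: 0% = DMSO-only wells and the high end = clavulanate BLA-blocked wells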); conditions: CCF4 FRET, at 4.98 µM, hits give high values
[12] = beta-lactamase reporter inhibitors in CHO cells, confirmation, artefact control for NOD2-RIPK2 interaction inhibitor project, cell-based, CHO-K1 CMV-bla, CCF4 FRET, fluorescence (AID 624371;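 active = mean inhibition above the low-control mean inhibition plus three low-control SD, cut at about 11% in these data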;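 note: 0% = DMSO only wells and 100% = clavulanate high control wells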); conditions: CCF4 FRET ratio, counterscreen, at 4.98 µM, hits give high values
[13] = target: Photoreceptor-specific nuclear receptor (Homo sapiens) (UniProt Q9Y5X4); test: NR2E3 agonist confirmation in cells, cell-based, luminescence, CHO-S two-hybrid (AID 624378;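 active = average inhibition above a cutoff equal to the mean inhibition of all tested compounds plus one SD, cut at about 70% in these data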;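 note: 0% = DMSO in NR2E3 cells and 100% = DMSO in cells lacking NR2E3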); conditions: CHO-S mammalian two-hybrid NR2E3-NCOR, luciferase luminescence; at 3.98 µM; hits give high values
[14] = GAL4-VP16 reporter modulators, confirmation, counter-screen for NR2E3 agonist project, cell-based, luminescence, CHO-S, high throughput (AID 624379;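 active = mean inhibition above a cutoff equal to the average over all tested compounds plus one standard deviation, cut at about 70% in these data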;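 note: 0% = DMSO with VP16-transfected cells and 100% = DMSO with cells lacking VP16; higher means less reporter light so more repression of VP16 activity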); conditions: CHO-S GAL4-VP16 luciferase reporter, at 3.98 µM, hits give high values

Nuclear receptor subfamily 5 group A member 2 (Homo sapiens), sequence (O00482 whole entry, looked up): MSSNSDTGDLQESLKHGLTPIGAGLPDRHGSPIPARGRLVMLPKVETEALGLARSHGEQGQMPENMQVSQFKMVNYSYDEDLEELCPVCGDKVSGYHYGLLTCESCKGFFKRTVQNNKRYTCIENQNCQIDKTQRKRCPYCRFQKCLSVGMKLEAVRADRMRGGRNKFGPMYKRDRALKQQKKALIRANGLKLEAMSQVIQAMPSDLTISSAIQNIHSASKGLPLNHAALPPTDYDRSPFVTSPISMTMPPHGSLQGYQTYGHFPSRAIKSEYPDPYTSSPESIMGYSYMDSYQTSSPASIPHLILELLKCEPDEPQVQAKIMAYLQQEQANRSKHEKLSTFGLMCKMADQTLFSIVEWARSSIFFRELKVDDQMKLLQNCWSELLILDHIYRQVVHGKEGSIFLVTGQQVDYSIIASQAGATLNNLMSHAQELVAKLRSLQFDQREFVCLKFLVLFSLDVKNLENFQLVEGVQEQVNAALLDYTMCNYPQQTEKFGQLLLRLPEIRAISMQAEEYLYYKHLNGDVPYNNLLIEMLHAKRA
Steroidogenic factor 1 (Homo sapiens), sequence (Q13285 whole entry, looked up, the tested form may be a part): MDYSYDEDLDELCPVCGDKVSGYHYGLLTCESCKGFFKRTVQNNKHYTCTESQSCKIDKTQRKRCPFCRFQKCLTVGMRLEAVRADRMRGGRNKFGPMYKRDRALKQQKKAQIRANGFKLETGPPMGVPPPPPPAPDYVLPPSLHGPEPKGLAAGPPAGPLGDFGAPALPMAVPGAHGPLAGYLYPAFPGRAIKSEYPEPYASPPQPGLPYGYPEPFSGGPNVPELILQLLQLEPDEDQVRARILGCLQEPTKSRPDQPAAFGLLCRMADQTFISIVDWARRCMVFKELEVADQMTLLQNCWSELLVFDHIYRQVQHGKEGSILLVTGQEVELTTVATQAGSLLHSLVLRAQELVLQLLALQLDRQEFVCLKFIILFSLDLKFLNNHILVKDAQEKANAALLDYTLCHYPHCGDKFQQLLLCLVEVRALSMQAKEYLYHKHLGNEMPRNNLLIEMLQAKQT
Nuclear receptor coactivator 2 (Homo sapiens), sequence (Q15596 whole entry, looked up, the tested form may be a part): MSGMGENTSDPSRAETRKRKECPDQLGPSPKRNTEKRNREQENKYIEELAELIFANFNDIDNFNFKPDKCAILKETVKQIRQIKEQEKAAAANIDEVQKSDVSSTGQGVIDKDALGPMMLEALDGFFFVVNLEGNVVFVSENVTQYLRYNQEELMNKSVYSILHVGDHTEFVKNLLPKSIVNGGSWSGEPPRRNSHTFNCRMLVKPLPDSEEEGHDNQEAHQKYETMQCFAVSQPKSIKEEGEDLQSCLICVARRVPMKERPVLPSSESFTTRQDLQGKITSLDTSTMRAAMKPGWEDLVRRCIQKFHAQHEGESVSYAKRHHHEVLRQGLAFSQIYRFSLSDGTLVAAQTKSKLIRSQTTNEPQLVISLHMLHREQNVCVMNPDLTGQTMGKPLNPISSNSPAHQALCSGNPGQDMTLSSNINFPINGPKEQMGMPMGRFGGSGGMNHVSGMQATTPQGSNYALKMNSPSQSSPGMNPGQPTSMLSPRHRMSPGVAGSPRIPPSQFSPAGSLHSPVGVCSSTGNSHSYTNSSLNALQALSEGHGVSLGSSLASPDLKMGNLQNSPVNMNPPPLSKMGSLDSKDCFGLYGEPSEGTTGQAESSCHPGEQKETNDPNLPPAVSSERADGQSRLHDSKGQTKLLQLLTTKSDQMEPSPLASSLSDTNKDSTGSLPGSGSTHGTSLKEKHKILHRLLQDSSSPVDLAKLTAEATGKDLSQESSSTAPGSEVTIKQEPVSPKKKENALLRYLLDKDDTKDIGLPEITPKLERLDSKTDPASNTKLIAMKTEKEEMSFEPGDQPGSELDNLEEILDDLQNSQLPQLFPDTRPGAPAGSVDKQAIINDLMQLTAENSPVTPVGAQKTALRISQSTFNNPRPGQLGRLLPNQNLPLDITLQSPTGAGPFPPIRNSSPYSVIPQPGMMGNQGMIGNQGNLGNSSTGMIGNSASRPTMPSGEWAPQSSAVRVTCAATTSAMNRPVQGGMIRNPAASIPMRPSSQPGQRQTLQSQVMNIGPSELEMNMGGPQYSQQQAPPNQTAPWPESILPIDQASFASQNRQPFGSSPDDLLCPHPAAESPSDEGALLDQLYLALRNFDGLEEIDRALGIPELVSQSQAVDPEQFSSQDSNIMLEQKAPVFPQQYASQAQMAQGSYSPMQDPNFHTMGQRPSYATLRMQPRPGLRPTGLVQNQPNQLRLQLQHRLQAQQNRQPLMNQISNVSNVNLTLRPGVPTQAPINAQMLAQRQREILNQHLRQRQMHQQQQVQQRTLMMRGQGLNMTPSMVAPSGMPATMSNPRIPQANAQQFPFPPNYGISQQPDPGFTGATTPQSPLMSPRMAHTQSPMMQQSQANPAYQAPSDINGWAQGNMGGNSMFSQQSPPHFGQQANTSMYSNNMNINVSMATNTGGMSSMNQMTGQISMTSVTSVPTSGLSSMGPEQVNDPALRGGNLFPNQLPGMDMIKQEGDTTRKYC
Nuclear receptor coactivator 3 (Homo sapiens), sequence (Q9Y6Q9 whole entry, looked up, the tested form may be a part): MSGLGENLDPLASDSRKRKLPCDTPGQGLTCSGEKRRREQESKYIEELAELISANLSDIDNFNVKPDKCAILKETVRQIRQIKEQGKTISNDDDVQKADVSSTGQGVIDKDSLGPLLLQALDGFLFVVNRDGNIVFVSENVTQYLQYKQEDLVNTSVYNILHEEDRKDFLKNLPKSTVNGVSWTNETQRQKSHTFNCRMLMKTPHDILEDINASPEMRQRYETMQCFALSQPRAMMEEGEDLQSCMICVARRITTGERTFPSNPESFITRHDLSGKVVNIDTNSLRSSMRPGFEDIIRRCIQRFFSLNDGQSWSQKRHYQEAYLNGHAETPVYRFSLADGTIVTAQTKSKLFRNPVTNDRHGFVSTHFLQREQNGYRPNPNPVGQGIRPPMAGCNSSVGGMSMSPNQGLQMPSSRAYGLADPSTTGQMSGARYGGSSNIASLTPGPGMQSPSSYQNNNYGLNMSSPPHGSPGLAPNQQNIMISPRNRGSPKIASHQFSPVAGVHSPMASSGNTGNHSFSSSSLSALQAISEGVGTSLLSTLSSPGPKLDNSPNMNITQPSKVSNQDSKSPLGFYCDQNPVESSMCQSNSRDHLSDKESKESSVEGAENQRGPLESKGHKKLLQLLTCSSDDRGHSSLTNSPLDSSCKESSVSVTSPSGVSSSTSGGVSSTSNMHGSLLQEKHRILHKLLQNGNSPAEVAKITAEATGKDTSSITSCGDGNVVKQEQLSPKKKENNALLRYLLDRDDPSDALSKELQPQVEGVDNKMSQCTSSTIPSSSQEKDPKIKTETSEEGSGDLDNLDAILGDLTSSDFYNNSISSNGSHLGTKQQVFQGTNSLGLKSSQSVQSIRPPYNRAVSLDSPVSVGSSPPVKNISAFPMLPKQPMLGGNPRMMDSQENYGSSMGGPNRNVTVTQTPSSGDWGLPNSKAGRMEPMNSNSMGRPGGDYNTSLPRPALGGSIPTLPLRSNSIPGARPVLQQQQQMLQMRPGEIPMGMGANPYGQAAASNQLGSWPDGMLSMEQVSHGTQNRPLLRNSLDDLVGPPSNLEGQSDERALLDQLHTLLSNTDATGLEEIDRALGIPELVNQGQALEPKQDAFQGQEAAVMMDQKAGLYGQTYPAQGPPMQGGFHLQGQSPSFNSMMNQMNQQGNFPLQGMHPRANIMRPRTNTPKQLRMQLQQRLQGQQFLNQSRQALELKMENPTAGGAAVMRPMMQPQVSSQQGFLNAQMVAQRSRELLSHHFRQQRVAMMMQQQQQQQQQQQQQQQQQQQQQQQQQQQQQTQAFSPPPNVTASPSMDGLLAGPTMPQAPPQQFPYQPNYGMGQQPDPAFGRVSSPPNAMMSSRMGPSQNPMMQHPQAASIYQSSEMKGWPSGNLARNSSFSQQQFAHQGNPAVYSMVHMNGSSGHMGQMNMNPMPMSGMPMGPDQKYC
Photoreceptor-specific nuclear receptor (Homo sapiens), sequence (Q9Y5X4 whole entry, looked up, the tested form may be a part): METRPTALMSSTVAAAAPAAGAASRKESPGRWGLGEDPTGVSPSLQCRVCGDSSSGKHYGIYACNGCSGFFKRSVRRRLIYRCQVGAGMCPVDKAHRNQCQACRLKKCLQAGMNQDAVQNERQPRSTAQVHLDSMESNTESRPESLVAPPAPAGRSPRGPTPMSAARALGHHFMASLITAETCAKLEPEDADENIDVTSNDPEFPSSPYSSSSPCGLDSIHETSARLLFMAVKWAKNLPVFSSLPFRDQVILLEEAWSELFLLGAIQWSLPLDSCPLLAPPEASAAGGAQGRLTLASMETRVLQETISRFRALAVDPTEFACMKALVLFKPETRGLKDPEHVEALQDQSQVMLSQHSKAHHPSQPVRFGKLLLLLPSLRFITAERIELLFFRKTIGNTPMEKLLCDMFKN
Receptor-interacting serine/threonine-protein kinase 2 (Homo sapiens), sequence (O43353 whole entry, looked up): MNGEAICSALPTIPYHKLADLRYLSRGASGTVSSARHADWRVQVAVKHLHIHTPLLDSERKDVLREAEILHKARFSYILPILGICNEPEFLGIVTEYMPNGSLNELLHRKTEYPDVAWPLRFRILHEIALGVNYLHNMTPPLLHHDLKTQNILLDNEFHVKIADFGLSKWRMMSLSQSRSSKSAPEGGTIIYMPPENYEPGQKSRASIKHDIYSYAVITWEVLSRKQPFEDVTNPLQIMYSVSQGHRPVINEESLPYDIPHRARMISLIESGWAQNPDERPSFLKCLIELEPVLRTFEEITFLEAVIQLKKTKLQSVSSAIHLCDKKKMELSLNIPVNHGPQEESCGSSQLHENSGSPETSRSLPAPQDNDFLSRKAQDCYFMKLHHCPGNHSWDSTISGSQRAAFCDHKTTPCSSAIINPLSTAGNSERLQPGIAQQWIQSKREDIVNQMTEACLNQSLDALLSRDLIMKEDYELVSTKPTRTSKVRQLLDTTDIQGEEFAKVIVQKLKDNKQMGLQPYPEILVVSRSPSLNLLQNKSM

## CC1CCOC(=O)C=CC=CC(=O)OC2CC3OC4C5OC5(C)C(O)CC4(COC(=O)C1O)C2(C)C31CO1 (stereo not given)
[1]
  inhibition: 98.8% (active)
[2]
  inhibition: 97.3% (active)
[3]
  inhibition: 97.2% (active)
[4]
  inhibition: 97.1% (active)
[5]
  inhibition: 80.4% (active)
[6]
  inhibition: 75.2% (active)

## CC12CCC3C(CCC4(O)CC(O)CCC34C=NO)C1(O)CCC2C1=COC(=O)C1 (stereo not given)
[1]
  inhibition: 94.5% (active)
[2]
  inhibition: 84.4% (active)
[3]
  inhibition: 61.1% (active)
[4]
  inhibition: 82.2% (active)
[7]
  inhibition: 96.3% (active)
[8]
  inhibition: 110% (active)
[9]
  inhibition: 98.2% (active)
[10]
  inhibition: 89.2% (active)
[5]
  inhibition: 54.3% (active)
[6]
  inhibition: 29.4%

## CC(=O)OCC12CC(OC(=O)CC(C)C)C(C)=CC1OC1C(O)C(OC(C)=O)C2(C)C12CO2 (stereo not given)
[1]
  inhibition: 95.1% (active)
[2]
  inhibition: 91.9% (active)
[3]
  inhibition: 88.5% (active)
[4]
  inhibition: 88.9% (active)
[7]
  inhibition: 97% (active)
[8]
  inhibition: 110% (active)
[9]
  inhibition: 98.3% (active)
[10]
  inhibition: 97.8% (active)
[5]
  inhibition: 79.1% (active)
[6]
  inhibition: 75.4% (active)

## CCN1CCN(c2ncnc3ccc(Br)cc23)CC1
[1]
  inhibition: 56.6% (active)
[2]
  inhibition: 54.3% (active)
[3]
  inhibition: 72.2% (active)
[4]
  inhibition: 44.9% (active)
[5]
  inhibition: 2.45%
[6]
  inhibition: 36.7%

## CC1=CC2OC3CC4OC(=O)C=CC=CC(C(C)O)OCC(O)C(C)CC(=O)OCC2(CC1O)C4(C)C31CO1 (stereo not given)
[1]
  inhibition: 98.7% (active)
[2]
  inhibition: 98.2% (active)
[3]
  inhibition: 97.4% (active)
[4]
  inhibition: 97.9% (active)
[7]
  inhibition: 96.3% (active)
[8]
  inhibition: 108% (active)
[9]
  inhibition: 96% (active)
[10]
  inhibition: 97.5% (active)
[5]
  inhibition: 79.8% (active)
[6]
  inhibition: 70.1% (active)

## O=C1NC2C(=CC(O)C(O)C2O)c2cc3c(cc21)OCO3 (stereo not given)
[1]
  inhibition: 97.1% (active)
[2]
  inhibition: 96.6% (active)
[3]
  inhibition: 88.5% (active)
[4]
  inhibition: 96.3% (active)
[7]
  inhibition: 94% (active)
[8]
  inhibition: 109% (active)
[9]
  inhibition: 96.7% (active)
[10]
  inhibition: 95.6% (active)
[5]
  inhibition: 73.8% (active)
[6]
  inhibition: 76.2% (active)

## N#CC1c2ccccc2-n2nncc2CN1Cc1cc(Cl)cc(Cl)c1 (stereo not given)
[1]
  inhibition: 92.8% (active)
[2]
  inhibition: 84.7% (active)
[3]
  inhibition: 79.7% (active)
[4]
  inhibition: 90.4% (active)
[7]
  inhibition: 90.5% (active)
[8]
  inhibition: 106% (active)
[9]
  inhibition: 94.1% (active)
[10]
  inhibition: 94.3% (active)
[5]
  inhibition: 82.2% (active)
[6]
  inhibition: 84.5% (active)

## O=C1NC2C(O)C(O)C(O)C(O)C2c2cc3c(c(O)c21)OCO3 (stereo not given)
[1]
  inhibition: 97.3% (active)
[2]
  inhibition: 96% (active)
[3]
  inhibition: 93.4% (active)
[4]
  inhibition: 95% (active)
[7]
  inhibition: 96.4% (active)
[8]
  inhibition: 109% (active)
[9]
  inhibition: 97.7% (active)
[10]
  inhibition: 98.6% (active)
[5]
  inhibition: 79.7% (active)
[6]
  inhibition: 75.7% (active)

## CC(=O)OC1C2(CC3N4C(=O)C5(CO)SSC4(CC31O)C(=O)N5C)OC(C)C(C)(C)C2=O (stereo not given)
[11]
  inhibition: 41.9% (active)
[12]
  inhibition: 0.4%
[13]
  inhibition: 98.8% (active)
[14]
  inhibition: 99.1% (active)

## Cc1cc(OC(=O)c2ccco2)c2c3c(c(=O)oc2c1)CCCC3
[7]
  inhibition: 7.67%
[8]
  inhibition: 56% (active)
[9]
  inhibition: 47.2% (active)
[10]
  inhibition: 20.2%

## CC(=O)c1cn(Cc2ccccc2F)c2ccccc12
[3]
  inhibition: -1.96%
[4]
  inhibition: 35.7% (active)

## CCCCn1nnnc1C(CCc1ccccc1)N1CCC(n2c(=O)[nH]c3ccccc32)CC1 (stereo not given)
[3]
  inhibition: -23.9%
[4]
  inhibition: 7.75%

## O=c1[nH]c2ccccc2n1C1CCN(Cc2ccc(-c3[nH]c4cc5ncnc5cc4nc3-c3ccccc3)cc2)CC1
[7]
  inhibition: 42.3% (active)
[8]
  inhibition: 64.2% (active)
[9]
  inhibition: 44% (active)
[10]
  inhibition: 25%

## CCOC(=O)[C@]12Cc3ccc(C)cc3[C@H]1N(C1CCCCC1)C(=O)c1cc(OC)ccc12
[7]
  inhibition: 77.2% (active)
[8]
  inhibition: 104% (active)
[9]
  inhibition: 75.1% (active)
[10]
  inhibition: 91.8% (active)

## COc1cccc2c1C(=O)c1c(O)c3c(c(O)c1C2=O)CC(O)(C(C)=NO)CC3OC1CC(N)C(O)C(C)O1 (stereo not given)
[3]
  inhibition: -12.8%
[4]
  inhibition: 42.6% (active)
[8]
  inhibition: 79.4% (active)
[9]
  inhibition: 62.3% (active)

## CCCCCCN=C(CC)c1c(O)n(CCCC)c(=O)[nH]c1=O
[13]
  inhibition: 84.2% (active)
[14]
  inhibition: 56.9%

## CCN(CC)C(=O)COc1cc(C)cc2oc(=O)c3c(c12)CCCC3
[7]
  inhibition: 7.68%
[8]
  inhibition: 63.6% (active)
[9]
  inhibition: 59% (active)
[10]
  inhibition: -18.9%

## CCOC(=O)[C@]12Cc3cc(OC)ccc3[C@H]1N(C1CCCCC1)C(=O)c1ccccc12
[7]
  inhibition: 49.6% (active)
[8]
  inhibition: 93.3% (active)
[9]
  inhibition: 42.2%
[10]
  inhibition: 87.4% (active)

## C=C1[C@@H](C)[C@H]2[C@H](Cc3ccccc3)NC(=O)[C@]23OC(=O)/C=C/[C@H](O)CCC[C@@H](C)C/C=C/[C@H]3[C@@H]1O
[7]
  inhibition: 52.7% (active)
[8]
  inhibition: 27.9%
[9]
  inhibition: 44.3% (active)
[10]
  inhibition: 27%
